# Most compounds without a hit are left out; they make up all but 1.2% or so of the library.
# PrP UTR inh – suppresses PrP 5' UTR mRNA reporter expression | 340,000 compounds, 0.35% hits | cell-based PrP 5' UTR mRNA reporter, plate reader | inhibition, % (test concentration not listed) | AID 488862; in the data active = inhibition above about 52%
# Sa RN4220 lethal – kills Staphylococcus aureus RN4220. S. aureus RN4220 growth, OD600, 16 h. inhibition, % (no concentration beside the values). 330,000 compounds, 0.33% hits. AID 1259311; in the data active = inhibition above about 85%
# ugtP null kill – compounds lethal to S. aureus RN4220 ugtP deletion mutant; growth inhibition, % (test concentration not listed); OD600 growth, 16 h; 330,000 compounds, 0.54% hits; AID 1259309; in the data active = growth inhibition above about 68%
# TcdB inh – TcdB glycohydrolase inhibition; inhibition, % at 9.99 µM; TcdB glycohydrolase enzymatic assay, plate reader; 350,000 compounds, 0.24% hits; AID 652162; in the data active = inhibition above about 10%
# PfHsp40 yeast – restores yeast growth despite PfHsp40 toxicity. growth rescue, % at 12.5 µM. 340,000 compounds, 0.68% hits. S. cerevisiae expressing PfHsp40, growth rescue, ATP luminescence. AID 504582; in the data active = growth rescue above about 28%, passing the limit was not always enough;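 note: yeast W303a lacking pdr1 and pdr3 grown in galactose medium; growth measured after three days at 30 °C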
# Numbers stand for hits; i = inactive; nt = not tested or not shown.
SMILES,PrP UTR inh,Sa RN4220 lethal,ugtP null kill,TcdB inh,PfHsp40 yeast
CC(C)c1ccc(C=NNc2cc(N3CCOCC3)nc(N3CCOCC3)n2)cc1,nt,i,i,nt,nt
C[C@H](CO)N1C[C@H](C)[C@H](CN(C)Cc2ccc3c(c2)OCO3)Oc2ncc(C#Cc3ccccc3)cc2C1=O,nt,nt,nt,i,nt
CCCCOc1c(Br)cc(/C=N/O)cc1OCC,i,nt,nt,nt,i
N/C(Cc1cccc2ccccc12)=N\OC(=O)c1ccccc1F,i,i,i,i,i
CCN1C(c2ccccc2)C(C)C(=O)C(C)C1c1ccccc1 (stereo not drawn),i,i,91,nt,i
CCn1c2ccccc2c2cc(Nc3cc(C)nc4ncnn34)ccc21,68,i,i,i,i
O=C(COC(=O)c1ccc(F)cc1F)c1ccc[nH]1,i,i,i,10,i
O=C(C[C@H]1C[C@@H]2c3cc(NC(=O)c4ccc5c(c4)OCO5)ccc3O[C@@H]2[C@H](CO)O1)NCc1cccnc1,nt,nt,nt,i,nt
O=C(CCSc1ccc(Br)cc1)c1ccc(O)cc1,i,i,i,i,537
Cc1cccc(NC(=O)c2ccc(N3CCOCC3)c([N+](=O)[O-])c2)n1,i,i,i,13,i
C[C@H]1CN([C@@H](C)CO)C(=O)c2cccc(NC(=O)C3CCOCC3)c2O[C@H]1CN(C)C(=O)Nc1ccc(F)cc1,nt,nt,nt,i,nt
CO[C@H]1CN(C)C(=O)c2ccc(NC(=O)C3CCC3)cc2OC[C@@H](C)N(C(=O)NC(C)C)C[C@@H]1C,nt,nt,nt,i,nt
O=C(CN1CCN(Cc2ccccc2)CC1)NN=Cc1cccs1,nt,i,i,nt,nt
COc1ccc(N2C(=O)CC(N3CCC(O)(c4ccc(Br)cc4)CC3)C2=O)cc1 (stereo not drawn),i,i,i,nt,i
COCC(=O)Nc1ccc2c(c1)C(=O)N(C)C[C@@H](OC)[C@@H](C)CN(C(=O)C1CCCC1)[C@H](C)CO2,nt,nt,nt,i,nt
N#C/C(=C\c1ccccc1[N+](=O)[O-])C(=O)NCc1ccccc1,i,i,i,i,i
FC(F)(F)c1cccc(NC(=S)Nc2ccc(Cl)cc2Cl)c1,i,98,84,nt,i
O=[N+]([O-])c1cc(C(F)(F)F)ccc1NCCCCNS(=O)(=O)c1ccc(Cl)cc1,i,i,i,i,i
Cc1ccc2[nH]c(C)c(C=NNc3nc4ccccc4s3)c2c1,nt,99.9,99.0,nt,nt
C[C@@H]1CN([C@@H](C)CO)C(=O)Cc2cc(NC(=O)c3ccncc3)ccc2O[C@@H]1CN(C)S(=O)(=O)c1ccccc1,nt,nt,nt,i,nt
COCCOC(=O)c1[nH]c2c(c1C)C(=O)CC(c1ccco1)C2 (stereo not drawn),i,i,i,i,i
C[C@@H]1CN([C@H](C)CO)C(=O)c2cccc(NS(=O)(=O)c3ccccc3)c2O[C@@H]1CN(C)Cc1ccc(C(F)(F)F)cc1,nt,nt,nt,i,nt
CN(C)S(=O)(=O)c1ccc(C(=O)Oc2coc(CSc3ncccn3)cc2=O)cc1,i,i,i,i,94.0
CCOC(=O)c1ccc(-n2c(CCC(=O)O)ccc2-c2ccc(F)cc2)cc1,i,nt,nt,17.0,i
CCOC(=O)C1=C(CC)Nc2ccccc2N=C1NC(=O)Nc1ccc(Cl)c(Cl)c1,i,101,100,i,i
SMILES,PrP UTR inh,Sa RN4220 lethal,ugtP null kill,TcdB inh,PfHsp40 yeast
O=C(O)c1cccc2c1Cc1cc([N+](=O)[O-])ccc1-2,i,i,i,i,118.0
C[C@@H]1CN([C@H](C)CO)C(=O)c2cc(NC(=O)Nc3cccc4ccccc34)ccc2O[C@@H]1CN(C)S(=O)(=O)c1ccc(Cl)cc1,nt,nt,nt,i,nt
CCN(C(=O)c1ccccc1F)c1nc(-c2ccc(OC)cc2)cs1,i,i,89.8,i,i
Cn1c(CC2C(=O)Nc3ccc(Br)cc32)nc2ccccc2c1=O (stereo not drawn),i,i,i,i,i
Cn1cccc1CC(=O)NN=Cc1cccc2ccccc12,nt,i,i,nt,nt
C[C@H]1CCCCO[C@H](CN(C)C(=O)c2ccncc2)[C@@H](C)CN([C@@H](C)CO)C(=O)c2cc(NC(=O)Cc3ccccc3)ccc2O1,nt,nt,nt,i,nt
O=C1CCCN1CCC1CCN(C(=S)Nc2ccc(F)cc2)CC1,i,i,i,nt,98.9
O=C(Nc1ccc(C2=NCCN2)cc1)c1ccc(C(=O)Nc2ccc(C3=NCCN3)cc2)c([N+](=O)[O-])c1,i,nt,nt,i,125.1
O=C(NC(=S)Nc1ncc(Br)cc1Br)c1cncc(Br)c1,i,i,i,nt,i
COc1ccc(-c2cnc3c(c2)C(=O)N([C@@H](C)CO)C[C@H](C)[C@H](CN(C)C(=O)C2CCCCC2)O3)cc1,nt,nt,nt,12,nt
O=C(CSc1ccccc1Cl)c1ccco1,i,i,87,nt,i
O=C(Nc1ccc(Cl)c(Cl)c1)N[C@H]1CC[C@@H](CCn2cc(C3CCCC3)nn2)O[C@@H]1CO,nt,nt,nt,i,nt
Cc1ccc(C=NNC(=S)N2CCOCC2)cc1,nt,i,i,nt,nt
CC(=O)N(C)C[C@@H]1Oc2cc(C#Cc3ccncc3)ccc2S(=O)(=O)N([C@@H](C)CO)C[C@@H]1C,nt,nt,nt,i,nt
O=C(NC(=S)Nc1ccc(O)cc1)c1cncc(Br)c1,i,i,i,15,i
Cc1ccc2c(c1)N(C)/C(=C/c1cccc[n+]1C)S2,i,i,100.6,i,i

# Source: PubChem BioAssay (several laboratories)
